The values below come from PubChem BioAssay (EPA / NIEHS).

Inconclusive results are not listed. Active and inactive are the calls of the source. The calls were made as follows, unless noted: active = hit-call score of the fitted dose curve at least 0.9, where 1 is the maximum; inactive = score below 0.9.

Test [1] addresses Nucleoli Translocation, AR (gene 367) (UniProt P10275). Briefly: UPITT_HCI_U2OS_AR_TIF2_Nucleoli_Antagonist: University of Pittsburgh U2OS Androgen Receptor-Transcriptional Intermediary Factor 2 (AR-TIF2) Antagonism High Content Imaging Assay for Nucleoli Translocation (AID 2283997; active = hit-call score of the fitted dose curve at least 0.9, where 1 is the maximum). The method in brief: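 Compounds are added at 20 uM final concentration in 0.2% DMSO to U2OS cells carrying AR-RFP and TIF2-GFP fusions. Nucleolar AR-RFP fluorescence is then quantified by automated imaging. Antagonism is fitted positively against DHT baseline.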

Test [2] addresses Ratio of Nucleoli Translocation and Cytoplasm, AR (gene 367) (UniProt P10275). Briefly: UPITT_HCI_U2OS_AR_TIF2_Nucleoli_Cytoplasm_Ratio_Antagonist: University of Pittsburgh U2OS Androgen Receptor-Transcriptional Intermediary Factor 2 (AR-TIF2) Antagonism High Content Imaging Assay for Ratio of Nucleoli Translocation and Cytoplasm (AID 2283999; active = hit-call score of the fitted dose curve at least 0.9, where 1 is the maximum;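 also: antagonists lower the DHT-driven ratio of nucleolar to cytoplasmic red signal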). The method in brief:
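High-content imaging of red fluorescence ratio, nucleoli versus cytoplasm, in U2OS expressing AR-RFP and TIF2-GFP, fitted relative to DHT. Compounds tested once at 20 uM final, then 0.195 to 50 uM final in serial dilution.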

Test [3] shares this target. The test is described as follows: UPITT_HCI_U2OS_AR_TIF2_Nucleoli_Cytoplasm_Ratio_Agonist: University of Pittsburgh U2OS Androgen Receptor-Transcriptional Intermediary Factor 2 (AR-TIF2) Agonism High Content Imaging Assay for Ratio of Nucleoli Translocation and Cytoplasm (AID 2284000; active = hit-call score of the fitted dose curve at least 0.9, where 1 is the maximum;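 also: hits raise the red nucleolar to cytoplasm ratio above vehicle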). In a few lines: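 Human osteosarcoma U2OS line, AR-RFP plus TIF2-GFP; compounds 0.195–50 uM final, 0.5% DMSO. Readout: nucleolar/cytoplasmic RFP ratio by HCI, positive direction vs DMSO baseline.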

In test [4] the target is Retinoic acid receptor RXR-alpha (Homo sapiens) (UniProt P19793). Briefly: TOX21_TR_RXR_BLA_Agonist_Followup_ratio: Tox21 Thyroid Hormone Receptor beta Retinoid X Receptor alpha (RXRa) Agonism Beta-lactamase (BLA) Follow-Up Assay, Ratio (AID 2283968; active = hit-call score of the fitted dose curve at least 0.9, where 1 is the maximum). The method in brief:
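Agonist mode: compounds given to RXRa-bla HEK293T cells at 11 concentrations, triplicate, 16 h at 37C/5% CO2. Readout is the 460:530 nm blue/green ratio after 2 h substrate loading at room temperature; DMSO baseline, 9-cis retinoic acid control.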

The subject of another test is DIO1 (gene 1733). The test is described as follows: CCTE_GLTED_hDIO1: CCTE's human Deiodinase 1 (DIO1) Inhibition Assay, Great Lakes Toxicology and Ecology Division (GLTED) Lab (AID 2283987; active = hit-call score of the fitted dose curve at least 0.9, where 1 is the maximum;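 also: isolated human DIO1 enzyme in a cell-free setup rather than cells; enzyme activity read as free iodide liberated from substrate via Sandell-Kolthoff colorimetry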). The method in brief:
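Inhibition read as reduced iodide release: after 3 h of human DIO1 with chemical, free iodide is quantified colorimetrically (Sandell-Kolthoff cerium/arsenic reaction). Triplicate plates, DMSO baseline.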

Test [5] in a line: CCTE_Harrill_HTTr_Viability_MCF7: CCTE's 6-hour Cell Viability Assessment for the High-Throughput Transcriptomics (HTTr) Platform, in MCF-7 cells cultured in DMEM + 10% fetal bovine serum, Harrill Lab (AID 2284010). The method in brief: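 Propidium iodide exclusion, imaged by high-content analysis, gauged viability after a six-hour exposure across eight concentrations. Cells were MCF-7 grown in DMEM with 10% fetal bovine serum; fits run in both directions against DMSO.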

Test [6] in a line: CCTE_Harrill_HTTr_Apoptosis_MCF7: CCTE's 6-hour Apoptosis Assessment for the High-Throughput Transcriptomics (HTTr) Platform, in MCF-7 cells cultured in DMEM + 10% fetal bovine serum, Harrill Lab (AID 2284011). The method in brief:
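High-content imaging of CellEvent Caspase 3/7 Green signal follows a six-hour exposure, with eight concentrations per chemical. MCF-7 cells grown in DMEM plus 10% fetal bovine serum; activity fitted in both directions against DMSO.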

Test [7] in a line: CCTE_Harrill_HTTr_CellCount_MCF7: CCTE's Cell Proliferation Assessment for the High-Throughput Transcriptomics (HTTr) Platform, Harrill Lab (AID 2284012; active = hit-call score of the fitted dose curve at least 0.9, where 1 is the maximum;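 also: cells exposed to compound for six hours; intended direction is loss of nuclei count meaning fewer cells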). In a few lines: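 Cell count from high-content imaging of Hoechst-labeled nuclei serves as viability/growth readout. Chemicals were applied to MCF-7 cells in eight concentrations for six hours, with fitting in both directions relative to DMSO.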

Test [8] can be described thus: TOX21_TR_RXR_BLA_Agonist_Followup_viability: Viability Assessment in the Tox21 Thyroid Hormone Receptor beta Retinoid X Receptor alpha (RXRa) Agonism Beta-lactamase (BLA) Follow-Up Assay (AID 2283970; active = hit-call score of the fitted dose curve at least 0.9, where 1 is the maximum). The method in brief:
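CellTiter-Glo ATP luciferase read-out of cell viability, multiplexed with the beta-lactamase reporter run. RXRa-bla HEK293T cells in charcoal-stripped serum medium were exposed 16 h at 37C; data fitted both directions relative to DMSO.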

The nature of test [9]: CCTE_Shafer_MEA_acute_spike_number: CCTE's Neural Acute Assay for Total Number of Spikes, Shafer Lab (AID 2284008). In a few lines: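 Total spike count from 40 min recordings before and during compound exposure (0.03-40 uM), given as per-well percent change. Cortical cultures from rat, DIV 13 or 15, 37 C; adaptive detection threshold 8x rms noise.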
Test [10] in a line: CCTE_Shafer_MEA_acute_firing_rate_mean: CCTE's Neural Acute Assay for Mean Firing Rate, Shafer Lab (AID 2284009).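 Also: analyzed for loss of signal so actives lower firing rate relative to DMSO.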 In a few lines:
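Rat cortical neuron cultures matured to DIV 13 or 15, equilibrated 20 min at 37 C, then recorded 40 min for baseline. Compound (0.03-40 uM) added and a further 40 min recorded; percent change in mean firing rate calculated per well.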

Test [11] is described as follows: CCTE_Shafer_MEA_acute_burst_number: CCTE's Neural Acute Assay for Single-Electrode Bursts, Shafer Lab (AID 2284013). The method in brief:
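Percent change in single-electrode burst number per well, from 40-min recordings taken before and after adding compound (0.03-40 uM) to primary rat cortical neurons on MEA plates at DIV 13 or 15, 37 C.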

Test [12] can be described thus: CCTE_Shafer_MEA_acute_burst_duration_mean: CCTE's Neural Acute Assay for Mean Burst Duration, Shafer Lab (AID 2284014).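 Also: hits are decreases in mean burst duration relative to DMSO controls.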 In a few lines: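 Rat cortical cultures, DIV 13/15; 40 min baseline, then 40 min with compound (0.03-40 uM), 37 C. Spikes: 300-5000 Hz band-pass, 8x rms threshold. Read-out: % change in mean single-electrode burst duration, DMSO-referenced, loss direction.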

Test [13] in a line: CCTE_Shafer_MEA_acute_per_burst_spike_number_mean: CCTE's Neural Acute Assay for Average Number of Spikes Per Burst, Shafer Lab (AID 2284015).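 Also: hits are decreases in mean spikes per burst versus baseline.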 In a few lines:
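Rat primary cortical neurons on 48-well MEAs (DIV 13 or 15) were treated with 0.03-40 uM compound at 37 C. Mean spikes per burst over 40 min were recorded before and after exposure and expressed as percent change from baseline, relative to DMSO.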

The nature of test [14]: CCTE_Shafer_MEA_acute_interburst_interval_mean: CCTE's Neural Acute Assay for Mean Interburst Interval, Shafer Lab (AID 2284016).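 Also: percent change of mean interburst interval versus each well's own pre-dose baseline; curves fitted for decrease in interburst interval relative to DMSO.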 The method in brief:
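Rat primary cortical neurons on 48-well MEAs at DIV 13 or 15 were exposed acutely to 0.03-40 uM. Spikes detected at 8x rms noise, 37 C. Mean interburst interval from 40 min recordings expressed as percent change from 40 min pre-treatment baseline.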

Test [15] in a line: CCTE_Shafer_MEA_acute_burst_percentage_mean: CCTE's Neural Acute Assay for Percentage of Spikes in a Burst, Shafer Lab (AID 2284017). In a few lines:
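Primary rat cortical neurons on 48-well MEA plates, treated on DIV 13 or 15 at 0.03-40 uM. Spikes detected at 8x rms noise at 37C; percent change from 40-min baseline to 40-min post-dose recording, fitted versus DMSO.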

The nature of test [16]: CCTE_Shafer_MEA_acute_burst_percentage_std: CCTE's Neural Acute Assay for Standard Deviation of Burst Percentage, Shafer Lab (AID 2284018).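 Also: fitted in the negative direction so actives lower burst percentage SD.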 The method in brief:
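Rat primary cortical neurons on 48-well MEAs, DIV 13 or 15, 37 C. 40-min baseline then 40-min recording with compound (0.03-40 uM); well-level SD of per-electrode burst spike percentage, expressed as percent change from baseline.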

A short description of test [17]: CCTE_Shafer_MEA_acute_per_network_burst_spike_number_mean: CCTE's Neural Acute Assay for Average Number of Spikes in a Network Burst, Shafer Lab (AID 2284019). In a few lines: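 Rat cortical cultures, DIV 13/15; spike threshold 8x rms noise, 300-5000 Hz band-pass, 12.5 kHz sampling; wells need >/= 10 active electrodes. Compound 0.03-40 uM, 40 min, 37 C; % change vs own baseline, DMSO negative control.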

Nucleoli Translocation, AR (gene 367), sequence (P10275 whole entry, looked up, the tested form may be a part): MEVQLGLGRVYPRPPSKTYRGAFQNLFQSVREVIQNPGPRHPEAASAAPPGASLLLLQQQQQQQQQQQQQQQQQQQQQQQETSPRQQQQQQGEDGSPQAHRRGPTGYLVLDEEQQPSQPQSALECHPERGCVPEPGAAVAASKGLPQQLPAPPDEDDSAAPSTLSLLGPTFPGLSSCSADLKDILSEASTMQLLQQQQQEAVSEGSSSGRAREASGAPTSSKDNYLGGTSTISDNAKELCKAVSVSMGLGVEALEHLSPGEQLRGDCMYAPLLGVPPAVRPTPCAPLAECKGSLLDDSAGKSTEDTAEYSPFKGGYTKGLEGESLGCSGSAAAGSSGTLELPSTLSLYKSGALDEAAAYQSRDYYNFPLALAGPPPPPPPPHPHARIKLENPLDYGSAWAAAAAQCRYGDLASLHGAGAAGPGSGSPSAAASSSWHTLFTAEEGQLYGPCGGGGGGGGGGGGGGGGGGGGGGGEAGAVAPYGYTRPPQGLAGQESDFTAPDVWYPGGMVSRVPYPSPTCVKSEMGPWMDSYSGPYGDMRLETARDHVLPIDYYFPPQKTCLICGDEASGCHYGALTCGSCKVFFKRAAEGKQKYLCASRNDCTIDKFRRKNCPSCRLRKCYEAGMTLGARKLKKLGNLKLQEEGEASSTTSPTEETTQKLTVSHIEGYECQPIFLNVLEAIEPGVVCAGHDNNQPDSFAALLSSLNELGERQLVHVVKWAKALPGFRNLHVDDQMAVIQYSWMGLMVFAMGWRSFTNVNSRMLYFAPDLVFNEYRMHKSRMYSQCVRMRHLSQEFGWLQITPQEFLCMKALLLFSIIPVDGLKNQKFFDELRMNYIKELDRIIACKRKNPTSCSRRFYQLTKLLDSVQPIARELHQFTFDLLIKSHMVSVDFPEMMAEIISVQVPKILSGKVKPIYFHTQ
Ratio of Nucleoli Translocation and Cytoplasm, AR (gene 367), sequence (P10275 whole entry, looked up): as the sequence (P10275 whole entry, looked up, the tested form may be a part) above
Retinoic acid receptor RXR-alpha (Homo sapiens), sequence (P19793 whole entry, looked up): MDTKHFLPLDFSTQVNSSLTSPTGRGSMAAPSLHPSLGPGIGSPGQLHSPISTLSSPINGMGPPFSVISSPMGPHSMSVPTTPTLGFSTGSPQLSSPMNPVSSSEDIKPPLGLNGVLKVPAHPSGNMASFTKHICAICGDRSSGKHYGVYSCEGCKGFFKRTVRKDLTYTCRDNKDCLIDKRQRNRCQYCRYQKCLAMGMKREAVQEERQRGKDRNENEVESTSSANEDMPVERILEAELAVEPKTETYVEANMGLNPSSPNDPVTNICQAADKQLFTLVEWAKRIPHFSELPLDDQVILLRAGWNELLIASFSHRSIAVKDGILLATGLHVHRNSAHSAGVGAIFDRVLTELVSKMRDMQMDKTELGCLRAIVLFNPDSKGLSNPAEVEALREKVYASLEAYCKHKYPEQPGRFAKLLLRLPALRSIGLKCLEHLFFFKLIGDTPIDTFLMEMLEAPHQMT

For `BrCc1cccc(Oc2ccccc2)c1`, the outcome in [1], in [2] and in [3] was inactive.

With `OCCCCC(O)CO` (stereo unspecified), in [4], the result was inactive.

As to `CCOc1ccc(N=Nc2ccc(C=Cc3ccc(N=Nc4ccc(OCC)cc4)cc3S(=O)(=O)O)c(S(=O)(=O)O)c2)cc1`, the AC50 with DIO1 (gene 1733) is 0.72 µM (active).

In the case of `CCCCCCCCC=CCCCCCCCC1=NCCN1CCO`, the AC50 with DIO1 (gene 1733) was 36.3 µM (active); in test [1], 93 µM (active); in test [3] it was 13.7 µM (active). Moreover, the result in [2] was inactive.

For `C[C@H]1O[C@@H](O[C@H]2[C@@H](O)C[C@H](O[C@H]3[C@@H](O)C[C@H](O[C@H]4CC[C@@]5(C)[C@H](CC[C@@H]6[C@@H]5C[C@@H](O)[C@]5(C)[C@@H](C7=CC(=O)OC7)CC[C@]65O)C4)O[C@@H]3C)O[C@@H]2C)C[C@H](O)[C@@H]1O`, the outcome in test [1], in test [2], in test [5], in [6] and in test [7] was inactive.

Take `CC(C)CCCCCCc1ccc(OCCOCCO)cc1`: the outcome in [1] and in [2] was inactive.

On to `CC(=O)Nc1ccc(C(=O)CCl)cc1`, for which the AC50 in test [8] is 69.1 µM (active). Also, the outcome in [5] and in test [7] was inactive.

With `OCc1cccc(Oc2ccccc2)c1`, the call in test [1], in [2], in test [3], in [5] and in test [7] was inactive.

Take `O=CN1CCOCC1`: the call in test [9], in [10], in test [11], in [12], in test [13] and in [14] was inactive. Moreover, the call in [15], in test [16] and in [17] was inactive.

Turning to `CN(C)C(=S)SC(=S)N(C)C`, the compound was classed as inactive in [9], in test [10], in [11], in test [12], in test [13] and in [14]. For the same compound, the outcome in [15], in test [16] and in [17] was inactive.

In the case of `CCc1ccc(O)cc1`, the call in test [1], in test [5] and in [7] was inactive.

`COCCc1ccc(OCC(O)CNC(C)C)cc1` (stereo unspecified): the compound was called inactive in test [9], in [10], in test [5], in test [6], in test [7] and in test [11]. The compound was called inactive in test [12], in [13], in test [14], in test [15], in test [16] and in test [17].

On to `CC(=O)O[C@@H]1CC2CCC1(C)C2(C)C` (stereo partly specified), for which the result in test [1] and in [5] was inactive.

Consider `CC(=O)O[C@H]1C[C@@H]2CC[C@@]1(C)C2(C)C`, for which the call in test [1] and in test [2] was inactive.

As to `N[C@@H](Cc1cc(I)c(Oc2cc(I)c(O)c(I)c2)c(I)c1)C(=O)O`, the result in test [4], in test [8], in test [5] and in test [7] was inactive.

As for `CCCCC(CC)COC(=O)c1ccc(O)cc1` (stereo unspecified), in the test with DIO1 (gene 1733), the AC50 is 85.4 µM (active).

As usually defined, the AC50 is the concentration at which the activity in the assay is half-maximal.
